Molecules are shown by their SMILES. The campaign covered roughly 310,000 compounds. About 1,000 (0.32%) were called active. These entries were drawn from the full list. Potency and affinity values are given separately. A number with no mark means an inactive call. No rule for the calls is given here. Where a SMILES comes first, the peptide text is derived from it. The star is where a group is joined. Boc = CC(C)(C)OC(=O)*

The nature of the assay: Inhibition of PhoP regulon, Salmonella typhi GFP reporter cells, confirmation, 4 h (AID 1850).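 Also: 0% = induced wells with vehicle and 100% = uninduced wells.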 The following applies: Salmonella Typhi PhoP-promoter GFP reporter, fluorescence, at 50 µM, stronger effect = higher value.
On to `CC1CCCN(C(=O)C23CCC(C)(C(=O)C2)C3(C)C)C1` (stereo not given), for which the inhibition (commonly the change of the read-out against control, counted positive when it falls) was -4.73%. As to `COc1cc(CCC(=O)N2CC(C)OC(C)C2)cc(OC)c1OC` (stereo not given), the inhibition is -14.2%.

With `CC(C)CN(C(=O)CN(C)C(=O)c1ccco1)c1c(N)n(CC(C)C)c(=O)[nH]c1=O`, the inhibition is -1.06%. Regarding `Cc1cc2oc(=O)cc(Cn3ncc(Cl)c(Cl)c3=O)c2cc1Cl`, the inhibition is -3.81%. For `Cc1cccc(OCCNc2cc(N3CCN(C)CC3)ccc2[N+](=O)[O-])c1`, the inhibition was -4.31%. As to `COC(=O)[C@@H](NC(=O)c1ccccc1)[C@@H](C)O`, the inhibition was -3.17%.

On to `COc1cccc(CN2CC(C(=O)NC3CCC3)CCC2=O)c1` (stereo not given), for which the inhibition is -3.12%.

Consider `C/C(=N\Nc1ccccc1Cl)c1ccc(-n2ccnc2)cc1`, for which the inhibition was 7.81%.

For the compound `CCCCOC(=O)c1ccc(NC(=O)COC(=O)CSc2nc(C)cc(C)n2)cc1`, the inhibition was -5.18%. Then `CNCCC1Sc2ccccc2Oc2ccccc21` (stereo not given), with 10.6%. Then `CN(C)CCC1Sc2ccccc2Oc2ccccc21` (stereo not given), with -1.34%. As for `COc1ccccc1NC(=O)CSc1nnc(CCC(=O)Nc2ccccc2F)n1C`, the inhibition was -5.48%. Then `Cc1ccc(C(=O)Nn2cnnc2)cc1`, with -11.2%; and `O=C1NC(c2ccncc2)C(C(=O)c2cccs2)C(O)(C(F)(F)F)N1` (stereo not given), with 2.95%; and `CCOC(=O)C1C(c2cccs2)NC(=O)N(C)C1(O)C(F)(F)F` (stereo not given), with -2.14%. Take `COc1cc(C2NC(=O)NC(O)(C(F)(F)F)C2C(=O)c2cccs2)ccc1O` (stereo not given): the inhibition was -4.52%. Then `O=C1NC(c2ccccc2)C(C(=O)c2cccs2)C(O)(C(F)(F)F)N1` (stereo not given), with 0.79%; and `CCc1nnc(NC(=O)CN2CCN(CC)CC2)s1`, with -8.02%. Then `Nc1c2ccccc2nc2ccccc12`, with 17.1%. Then `Cc1cccc2nc3ccccc3cc12`, with -7.86%; and `COCCNC(=O)c1ccc(CN2CCC(Cc3ccccc3)CC2)cc1`, with -1.7%. In the case of `CCOC(=O)C1CCN(C(=O)c2ccccc2NS(=O)(=O)c2ccc(C)cc2)CC1`, the inhibition was -7.2%. Then `CC(Sc1nnc(N)s1)C(=O)Nc1ccc2c(c1)OCCO2` (stereo not given), with -3.64%; and `CCCNC(=O)Cn1cnc([N+](=O)[O-])n1`, with -4.49%.

As to `CC(Cc1ccccc1)NC(=O)Cc1ccc([N+](=O)[O-])cc1` (stereo not given), the inhibition is -4.09%.

Regarding `O=C(O)CC(Cc1ccc(Cl)cc1)C(=O)Nc1ccc([N+](=O)[O-])cc1` (stereo not given), the inhibition was -5.39%. As for `NC(CO)C(O)c1ccc([N+](=O)[O-])cc1` (stereo not given), the inhibition was -4.54%. Then `CCOC(=O)C(NC(C)=O)C(O)c1ccc([N+](=O)[O-])cc1` (stereo not given), with 3.41%; and `O=C(Cc1ccccc1)NC(C(=O)O)C(O)c1ccc([N+](=O)[O-])cc1` (stereo not given), with 3.65%. Then `O=[N+]([O-])c1ccc(C(O)C(CO)NC(=S)Nc2ccccc2)cc1` (stereo not given), with 11.5%. As to `Cc1ccc([N+](=O)[O-])cc1S(=O)(=O)NCc1cccnc1`, the inhibition is -0.437%. Then `COc1ccc(CC(=O)NC(C)C2COc3ccccc3O2)cc1OC` (stereo not given), with 0.47%; and `O=C(NNS(=O)(=O)c1ccc(Cl)cc1)c1cccc(S(=O)(=O)N2CCOCC2)c1`, with 6.08%. Then `CC1CCN(C2CC(=O)N(c3ccccc3)C2=O)CC1` (stereo not given), with -1.51%; and `CC1(C)Cc2cccc(OCC(=O)OCC(=O)NCc3ccc(F)cc3)c2O1`, with 5.2%. In the case of `CC1(NC(=O)c2cccc(S(=O)(=O)N3CCN(c4ccccc4)CC3)c2)CCS(=O)(=O)C1` (stereo not given), the inhibition was -4.48%. With `CN1CC(C(=O)c2ccc(Cl)cc2)C(c2ccccc2)C1` (stereo not given), the inhibition is -0.32%. Regarding `CN1CC(C(=O)c2ccc(Cl)cc2)C(c2ccccc2F)C1` (stereo not given), the inhibition was -5.31%. Regarding `CN(C)Cc1cnc2ccc(Cl)cn12`, the inhibition is 2.3%. Then `COc1ccc(/C=N\NS(=O)(=O)c2ccc(C)cc2)cc1COc1ccccc1[N+](=O)[O-]`, with 2.43%; and `Cc1ccc(CNC(=O)CSc2ncc(C(=O)Nc3ccccc3)c(=O)n2C)cc1`, with 6.4%. Then `CC(C)CC(NC(=O)OC(C)(C)C)C(=O)NC(C(=O)N1CCCC1C(N)=O)C(C)C` (stereo not drawn) (Boc-Leu-Val-Pro-NH2; configuration not given here), with -15.4%. Then `CC(C)(C)OC(=O)N1CCC[C@@H]1CO`, with -5.17%; and `O=c1[nH]c(=O)n(CCC2=CCCCC2)c(O)c1C=NC1CCN(Cc2ccccc2)CC1`, with 5.62%; and `CC1CCCCN1CC(=O)c1ccc2cc[nH]c2c1` (stereo not given), with -0.31%. In the case of `Cc1ccc(CC2S/C(=C(/C#N)C(=O)NCc3ccco3)N(c3ccccc3)C2=O)cc1` (stereo not given), the inhibition was -3.66%. In the case of `Cc1ccc(S(=O)(=O)NC(=NC2CCCCC2)c2ccccc2)cc1`, the inhibition was 5.09%. Turning to `O=[N+]([O-])c1ccc(/C=N/Nc2ccccn2)cc1`, the inhibition is -0.36%. Then `COc1cc([N+](=O)[O-])cc(/C=N/NC(=O)Cn2nccc2C)c1O`, with 14.4%; and `CC(=O)Nc1nonc1NC(=O)CSc1ccccn1`, with 2.24%; and `O=[N+]([O-])c1cccc(/C=N/Nc2ccccn2)c1`, with 8.41%. Take `CCN(CC)c1ccc(/C=N/Nc2nc3ccccc3[nH]2)c(O)c1`: the inhibition is 13.9%.

Take `Cc1nonc1NC(=O)CSc1ccccn1`: the inhibition is 6.57%. Then `COc1ccc(O)c(/C=N/Nc2nc3ccccc3[nH]2)c1`, with 7.61%. With `COc1cc([N+](=O)[O-])cc(/C=N/NC(=O)CSc2nnc(-c3ccccc3)n2C)c1O`, the inhibition was -13.2%. Regarding `COc1cccc(N2CCN(C(=O)C3CCN(S(=O)(=O)c4ccc5c(c4)oc(=O)n5C)CC3)CC2)c1`, the inhibition is 8.62%.

`Cc1ccc(C)c(-c2csc(-c3cccnc3)n2)c1`: the inhibition was 1.2%. Then `COc1ccc(-c2cc(-c3ccc(O)cc3)nc(N)c2C#N)cc1`, with -1.2%; and `N#C/C(=C\c1ccccc1Cl)C(=O)Nc1ccccn1`, with 2.25%; and `COC(=O)COc1ccc(C(C2C(=O)CC(C)(C)CC2=O)C2C(=O)CC(C)(C)CC2=O)cc1`, with -2.61%. Then `NC(=S)NNC(=O)c1cccc(Br)c1`, with -6.69%; and `Cc1ccc(-n2nc(C)c(C(C)(O)C(F)(F)F)c2N)cc1` (stereo not given), with 9.79%; and `O=C(NC(Cc1ccccc1)C(=O)O)/C(=C\c1ccccc1)NC(=O)c1ccc(Br)o1` (stereo not given), with -5.27%.

Consider `COc1cccc(NC(=O)c2ccc(NC(=O)C(C)C)cc2)c1`, for which the inhibition was -3.48%. Regarding `Cc1ccc(N2N=C(c3ccc(F)cc3)CC2c2ccco2)cc1` (stereo not given), the inhibition was -33.1%. `CC1CN(C(=O)COC(=O)c2ccc(N(C)C)cc2)CC(C)O1` (stereo not given): the inhibition is 1.66%. In the case of `COc1ccc(CC(=O)OCC(=O)N(C)C2CCS(=O)(=O)C2)cc1OC` (stereo not given), the inhibition was -0.6%.

As to `Cc1nn(C)cc1/C=N/NC(=O)CSc1ccccn1`, the inhibition is 3.55%. Then `O=C(CSc1ccccn1)N/N=C/c1cccc([N+](=O)[O-])c1`, with 1.33%; and `O=C(CSc1nc2ccccc2s1)N/N=C/c1ccccc1C(=O)O`, with 10.8%.

With `O=C(CSc1ccccn1)N/N=C/c1ccccc1[N+](=O)[O-]`, the inhibition was -6.71%. Then `O=C(CSc1nc2ccccc2s1)NCc1cc([N+](=O)[O-])ccc1O`, with -40.6%. For the compound `Cc1ccnn1CC(=O)N/N=C/c1c[nH]c2ccccc12`, the inhibition was 2.22%. Then `COc1ccc(NC(=O)CN2C(=O)c3cccc4cccc2c34)cc1OC`, with -7.56%; and `O=C(Cn1cc(C(F)(F)F)cc(Cl)c1=O)NCc1ccc(Cl)cc1`, with -1.19%; and `CCCCOC(=O)c1ccc(-c2ccc(/C=N/NC(=S)NCC)o2)cc1`, with -7.32%. Then `O=[N+]([O-])c1ccc(/C([O-])=C(/C(=S)NCc2ccco2)[n+]2ccccc2)cc1`, with 13.8%; and `O=C(NC1CCN(Cc2ccccc2)CC1)C1CCN(S(=O)(=O)c2ccccc2)CC1`, with 5.66%; and `Clc1ccc(-c2csc(N3CCc4ccccc4C3)n2)cc1`, with 5.55%. Then `CC(C)CN=CC1=C(O)c2ccccc2C1=O`, with 5.42%; and `CC(C)(C)CN1CCN(Cc2cc3ccccc3[nH]2)CC1CCO` (stereo not given), with 2.46%; and `Cc1cc(C)n(C(=O)Cn2nc([N+](=O)[O-])cc2C)n1`, with -5.88%. `O=C1CSC(c2cccc([N+](=O)[O-])c2)N1c1ccccc1` (stereo not given): the inhibition is 0.65%. As to `CN1CCCC(CC2Oc3ccccc3Sc3ccccc32)C1` (stereo not given), the inhibition was 11.3%. In the case of `Clc1ccccc1OCCCCN1CCCCC1`, the inhibition is -2.94%. Then `OCCC1CN(Cc2cccc3c2OCO3)CCN1C1CCCCC1` (stereo not given), with -4.26%; and `Cc1ccc(S(=O)(=O)N(C)C(=O)NC(=O)NS(=O)(=O)c2ccccc2)cc1`, with -5.97%; and `CCC(=O)/C=C1\Sc2ccc(OC)cc2N1CCO`, with -12.9%. With `CCC(/C=C1\Sc2ccc(OC)cc2N1CC)=C\c1sc2ccc(OC)cc2[n+]1CCCS(=O)(=O)[O-]`, the inhibition is -7.82%.

In the case of `COc1ccc(/C=N/Nc2nc(C)cc(-c3ccccc3)n2)cc1OC`, the inhibition was -1.16%. `COc1ccc(-c2ccc(=O)n(Cc3cccc(Cl)c3)n2)cc1`: the inhibition was -10.8%. Then `Cc1cc(C)nc(/N=C(\N)Nc2cc([N+](=O)[O-])ccc2C)n1`, with -1.74%; and `Cc1ccc(N/C(N)=N/c2nc(C)cc(C)n2)cc1`, with -9.13%. Then `COc1ccc(C)cc1N/C(N)=N/c1nc(C)cc(C)n1`, with -5.2%. Then `CCC(=O)Nc1ccc(N/C(N)=N/c2nc(C)cc(C)n2)cc1`, with -8.68%.

These data come from PubChem BioAssay AID1850 (Southern Research Specialized Biocontainment Screening …, 2009).
